The values that follow come from PubChem BioAssay (NCATS).

Results filed as inconclusive are left out. Unmarked numbers belong to inactive results. Activity calls are given as the source filed them. The call rests on the fitted dose curve; in most records, active means well fitted inhibition curve with a large enough effect; inconclusive means small, poorly fitted or top-dose-only effect; inactive means flat fitted curve, though single readings scatter.

For one assay, the system named is 3D7. Briefly: qHTS profiling for inhibitors of Plasmodium falciparum proliferation (AID 504749). Further: nearly all actives have a fitted effect of over 60% in size.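 On activity, negative = inhibition: 0% = DMSO vehicle and full inhibition = artemisinin control.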 As to conditions: P. falciparum in erythrocytes, SYBR Green DNA, 72 h; series mostly up to 28.7 µM. The essentials:
(§1)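 Each compound contacts P. falciparum-infected red blood cells for 72 h at 37 C; lysis buffer (Tris, EDTA, saponin, Triton X, SYBR Green I) is added and fluorescence measured next morning; values normalized to controls.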
On the technique in general: qHTS replaces the single test concentration by a dilution series.

Another assay concerns 7G8. The assay is described as above. Conditions: P. falciparum in erythrocytes, SYBR Green DNA, 72 h; series mostly up to 28.7 µM. In a few lines:
as §1

For a further assay, the system named is CP191. The assay is described as above. Conditions: P. falciparum in erythrocytes, SYBR Green DNA, 72 h; series mostly up to 28.7 µM. In a few lines: as §1
A further assay concerns CP192. Described as above. Conditions: P. falciparum in erythrocytes, SYBR Green DNA, 72 h; series mostly up to 28.7 µM. In a few lines: as §1
For a further assay, the system named is CP194. The assay is described as above. Conditions: P. falciparum in erythrocytes, SYBR Green DNA, 72 h; series mostly up to 28.7 µM. The essentials: as §1
Another assay concerns CP201. Described as above. As to conditions: P. falciparum in erythrocytes, SYBR Green DNA, 72 h; series mostly up to 28.7 µM. In a few lines: as §1
Another assay deals with CP203. The description is as above. Conditions: P. falciparum in erythrocytes, SYBR Green DNA, 72 h; series mostly up to 28.7 µM. The essentials:
as §1

Another assay relates to CP211. The description is as above. Conditions: P. falciparum in erythrocytes, SYBR Green DNA, 72 h; series mostly up to 28.7 µM. In a few lines: as §1
In another assay the test system is CP215. The description is as above. Conditions: P. falciparum in erythrocytes, SYBR Green DNA, 72 h; series mostly up to 28.7 µM. The essentials: as §1
The subject of a further assay is CP237. The description is as above. As to conditions: P. falciparum in erythrocytes, SYBR Green DNA, 72 h; series mostly up to 28.7 µM. The essentials:
as §1

Experiment in assay [1]: as above
Conditions: P. falciparum in erythrocytes, SYBR Green DNA, 72 h; for activity, negative = inhibition: at 28.7 µM (top of the series). In a few lines:
as §1

Another assay concerns AA1029. Described as above. Conditions: P. falciparum in erythrocytes, SYBR Green DNA, 72 h; series mostly up to 28.7 µM. The essentials: as §1
Another assay has as its system AS120. Described as above. As to conditions: P. falciparum in erythrocytes, SYBR Green DNA, 72 h; series mostly up to 28.7 µM. The essentials: as §1
For another assay, the system named is ATS189. The description is as above. Conditions: P. falciparum in erythrocytes, SYBR Green DNA, 72 h; series mostly up to 28.7 µM. In a few lines:
as §1

For a further assay, the system named is ATS95. The assay is described as above. Conditions: P. falciparum in erythrocytes, SYBR Green DNA, 72 h; series mostly up to 28.7 µM. The essentials: as §1
A further assay deals with C2A. Described as above. As to conditions: P. falciparum in erythrocytes, SYBR Green DNA, 72 h; series mostly up to 28.7 µM. In a few lines: as §1
In a further assay the test system is CP185. The description is as above. As to conditions: P. falciparum in erythrocytes, SYBR Green DNA, 72 h; series mostly up to 28.7 µM. In a few lines:
as §1

The test system of the next assay is CP217. Described as above. As to conditions: P. falciparum in erythrocytes, SYBR Green DNA, 72 h; series mostly up to 28.7 µM. In a few lines: as §1
Potency means the concentration at half of the fitted maximal effect.

Consider `Nc1ccc(S(=O)(=O)Nc2ccc(Cl)nn2)cc1`, for which the Potency result in the assay on 3D7, in the assay on 7G8, in the assay on CP192, in the assay on CP194, with CP201 and in the assay on CP203 was “inactive” each time. Further, the Potency entry in the assay with CP211, with CP215 and in the assay on CP237 was “inactive” in each case. In addition, in the assay on CP191, the Potency is 1120 nM (active).

As to `CCCCOC(=O)c1ccc(O)cc1`, the activity, negative = inhibition in assay [1] (parasite line A) was 8.74%; in assay [1] (parasite line B), 8.94%. The Potency result in the assay on 3D7, in the assay on AA1029, in the assay with AS120, in the assay with ATS189, in the assay with ATS95 and in the assay on C2A was “inactive” throughout. Besides, the Potency result in the assay on CP185, in the assay with CP191, in the assay on CP192, in the assay with CP194, in the assay on CP201 and in the assay on CP203 was “inactive” throughout. Besides, the Potency result in the assay with CP211, with CP215, in the assay on CP217 and in the assay on CP237 was “inactive” each time.

Take `CSc1ccc2c(c1)N(CCC1CCCCN1C)c1ccccc1S2` (stereo unspecified): the Potency with 7G8 is 5620 nM (active); in the assay with AA1029, 10000 nM (active); in the assay on AS120 it was 11200 nM (active); in the assay on CP237, 10000 nM (active). Further, the Potency result in the assay with CP201 and with CP211 was “inactive” throughout.

Consider `[Cl][In]([Cl])[Cl]`, for which the activity, negative = inhibition was -23.4% in assay [1] (parasite line A) and -19.4% in [1] (parasite line B). Besides, in the assay with 7G8, the Potency was 2000 nM (active). Moreover, the Potency entry in the assay on AA1029, with C2A, in the assay with CP185, with CP192, in the assay on CP194 and in the assay with CP201 was “inactive” throughout. Further, the Potency entry with CP203 and in the assay on CP211 was “inactive” in each case.

Take `NC1CCN(c2cccc(Cl)n2)CC1`: the results for the activity, negative = inhibition in assay [1] (parasite line A) and in assay [1] (parasite line B) were 13.3% and 5.51%, respectively. The Potency entry in the assay on 3D7, in the assay on AS120, with ATS189, in the assay on ATS95, in the assay on C2A and in the assay on CP185 was “inactive” each time. Moreover, the Potency result in the assay with CP191, with CP192, in the assay on CP194, in the assay with CP201, in the assay on CP211 and in the assay on CP215 was “inactive” each time. Further, the Potency result in the assay on CP217 was “inactive”. Further, in the assay with CP237, the Potency is 12600 nM (active).

For the compound `CC1=C(CC(=O)O)c2cc(F)ccc2/C1=C\c1ccc(S(C)=O)cc1` (stereo unspecified), the activity, negative = inhibition was -3.64% in [1] (parasite line A) and -4.38% in [1] (parasite line B). The Potency entry in the assay with 3D7, in the assay with AA1029, in the assay on AS120, in the assay with ATS189, in the assay with ATS95 and in the assay with C2A was “inactive” in each case. The Potency result with CP185, in the assay with CP191, with CP192, with CP194, in the assay on CP201 and in the assay with CP203 was “inactive” throughout. Moreover, the Potency entry in the assay on CP211, in the assay on CP215, in the assay on CP217 and in the assay on CP237 was “inactive” in each case.

As to `OCCN1CCN(CCCN2c3ccccc3Sc3ccc(Cl)cc32)CC1`, the Potency was 4470 nM (active) in the assay with 7G8, 3550 nM (active) in the assay on AA1029, 3980 nM (active) in the assay with AS120 and 3160 nM (active) in the assay with CP191. The Potency entry in the assay on C2A and in the assay on CP192 was “inactive” in each case.

Take `OCc1cc(C(O)CNCCCCCCOCCCCc2ccccc2)ccc1O` (stereo unspecified): the activity, negative = inhibition in assay [1] (parasite line B) is -10.7%. For the same compound, the Potency entry in the assay with 3D7, in the assay with AA1029, in the assay on AS120, in the assay with ATS189, in the assay with ATS95 and in the assay with C2A was “inactive” each time. Further, the Potency result with CP185, in the assay with CP192, in the assay with CP194, in the assay with CP201 and in the assay with CP217 was “inactive” in each case.

`Cc1cc(N)c2ccccc2[n+]1CCCCCCCCCC[n+]1c(C)cc(N)c2ccccc21`: the Potency was 14100 nM (active) in assay [1] (parasite line B); 708 nM (active) in the assay with 3D7; 35.5 nM (active) with 7G8; 316 nM (active) with AA1029; 7940 nM (active) in the assay with AS120; 316 nM (active) in the assay with ATS189. Besides, the Potency was 282 nM (active) in the assay on C2A; 316 nM (active) in the assay with CP185; 50.1 nM (active) with CP191; 361 nM (active) in the assay on CP194; 642 nM (active) in the assay with CP201; 144 nM (active) in the assay on CP211. For the same compound, the Potency in the assay with CP215 is 809 nM (active); with CP217 it was 447 nM (active); with CP237, 126 nM (active).

As to `O=C1NS(=O)(=O)c2ccccc21`, the activity, negative = inhibition in [1] (parasite line A) is 2.53%. Further, the Potency result with 3D7, in the assay on 7G8, in the assay with AA1029, with AS120, in the assay on ATS189 and in the assay on C2A was “inactive” in each case. In addition, the Potency result in the assay on CP185, in the assay on CP191, in the assay with CP192, in the assay with CP194, in the assay on CP201 and with CP203 was “inactive” throughout. The Potency result with CP211, in the assay on CP215, in the assay with CP217 and in the assay with CP237 was “inactive” throughout.

With `CC[C@@]1(c2ccccc2)NC(=O)N(C)C1=O`, the values for the activity, negative = inhibition in assay [1] (parasite line A) and in assay [1] (parasite line B) were -2.42% and 13.3%, respectively. Also, the Potency result with 3D7, with AA1029, in the assay on AS120, with ATS189, in the assay with ATS95 and in the assay with C2A was “inactive” in each case. Also, the Potency entry with CP185, in the assay with CP191, in the assay with CP192, with CP194, in the assay with CP201 and in the assay with CP203 was “inactive” in each case. Further, the Potency entry with CP211, in the assay on CP215, in the assay with CP217 and with CP237 was “inactive” each time.

Take `CN1CCCCC1CCN1c2ccccc2Sc2ccc(S(C)=O)cc21` (stereo unspecified): the values for the activity, negative = inhibition in assay [1] (parasite line A) and in assay [1] (parasite line B) were -4.2% and 5.63%, respectively. Further, the Potency result with 3D7, in the assay with CP185, in the assay with CP192, in the assay with CP201 and with CP217 was “inactive” throughout. The Potency in the assay on 7G8 was 10000 nM (active); in the assay on CP215, 15100 nM (active).
